These results are taken from PubChem BioAssay AID602318 (Sanford-Burnham Center for Chemical Genomics, 2012).

The whole screen tested about 1,900 compounds, of which about 550 (29%) were called active. Cut-off read from the data, not from the text of the source: active = inhibition above about 40%; inactive = the rest. A selection follows.

Chain of 26S proteasome non-ATPase regulatory subunit 14 (Homo sapiens) (O00487 whole entry, looked up): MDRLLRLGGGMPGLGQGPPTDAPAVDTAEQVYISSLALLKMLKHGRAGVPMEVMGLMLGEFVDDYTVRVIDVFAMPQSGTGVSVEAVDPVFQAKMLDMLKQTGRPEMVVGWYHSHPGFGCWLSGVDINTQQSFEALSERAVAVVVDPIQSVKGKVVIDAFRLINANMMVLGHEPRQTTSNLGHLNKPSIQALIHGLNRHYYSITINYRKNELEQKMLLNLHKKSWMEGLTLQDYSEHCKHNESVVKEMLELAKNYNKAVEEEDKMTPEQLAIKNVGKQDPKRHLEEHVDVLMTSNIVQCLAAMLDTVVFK

This assay addresses 26S proteasome non-ATPase regulatory subunit 14 (Homo sapiens) (UniProt O00487). Kind of assay: inhibition of 26S proteasome subunit Rpn11 – biochemical, fluorescence polarization, single concentration, confirmation (AID 602318). Conditions: purified human 26S proteasome, Ub4-pepOG fluorescence polarization; at 20 µM; hits give high values; proteasome pretreated with epoxomicin. On the technique in general: In fluorescence polarisation assays a small probe gives low polarisation when free and higher when bound to something large.
`CN(C)c1ccc(-n2cccc2/C=C2/SC(=Nc3ccc(F)cc3)NC2=O)cc1`: the inhibition (in general, the change of the read-out against control, counted positive when it falls) is -10.9% (inactive).
The value for `CCOc1ccc(NC(=O)c2ccc(NC(=O)COC(=O)c3ccc(NC(=O)CC#N)cc3)cc2)cc1` was 103% (active); that for `CN(C)CCOC1c2ccccc2-c2ccccc21` was -6.33% (inactive).
For `COC1=C/C(=C/c2c(N)n3nc(CC(=O)N4CCOCC4)sc3nc2=O)C=CC1=O` the value was 31.8% (inactive); for `Cc1ccc(NC(=O)c2c(NC(=O)CCC(=O)O)sc3c2CCCCC3)cc1`, -3.94% (inactive).
For `Cc1sc2nc(COC(=O)C(NC(=O)c3ccc(Cl)cc3Cl)C(C)C)[nH]c(=O)c2c1C` (centres undefined) the value was 34.7% (inactive); for `O=C(CSc1cccc2cccnc12)N/N=C/c1cccnc1`, 32.7% (inactive).
For the compound `CC(C)Oc1ccc(/C=C(\NC(=O)/C=C/c2ccco2)C(=O)NCCc2nc3ccccc3[nH]2)cc1`, the inhibition was 44.1% (active).
Consider `Nc1nonc1-n1nnc(C(=O)N/N=C/c2cc(Br)ccc2O)c1CSC1=NCCS1`, for which the inhibition was 24.8% (inactive).
The value for `Cc1nc2ccccc2n1C(=O)N1CCOCC1` was -9.96% (inactive); that for `CN=c1scc(-c2cc(OC)ccc2OC)n1/N=C/c1c(C)[nH]c2ccccc12` was 44.5% (active); that for `CC(C)CC1C(=O)N(Cc2cn(Cc3ccco3)nn2)CCS(=O)(=O)N1Cc1ccc(-c2ccc(Cl)c(Cl)c2)cc1` (centres undefined) was 17.1% (inactive).
The value for `CCOC(=O)N1CCC(NC(=O)C(NS(=O)(=O)c2ccc3c(c2)CCN3C(=O)CC)C(C)C)CC1` (centres undefined) was 4.92% (inactive); that for `COc1cccc(/C=C(/CC(=O)Nc2ccc(N3CCOCC3)cc2)c2nc3ccccc3s2)c1` was 57.2% (active).
For `Cc1ccc(N=Cc2c(O)cc(C)oc2=O)c(C)c1` the value was 22.8% (inactive); for `O=C(CCS(=O)(=O)c1cccc2nonc12)NCCc1ccccc1Cl`, -2.85% (inactive); for `Cc1nc2ccccc2nc(=O)c1NNc1ccc([N+](=O)[O-])cc1`, 24% (inactive).
With `CCOc1cc(/C=C2\SC(N3CCCC(C)C3)=NC2=O)ccc1O` (centres undefined), the inhibition was 11.7% (inactive).
The value for `N#Cc1c(-c2cccs2)nc(SCC(=O)c2ccc(Br)cc2)[nH]c1=O` was 46% (active); that for `CCc1ccc(NC(=O)CS(=O)CC(=O)NCCCc2ccccc2)cc1` (centres undefined) was 20.8% (inactive); that for `CC(=O)/C(=N\Nc1ccc(Cl)cc1Cl)Sc1cccc2cccnc12` was 62.9% (active).
The value for `CCOc1cc(/C=C2\SC(N3CCCCC3)=NC2=O)ccc1O` was 18.3% (inactive); that for `O=C(Nc1ccc(-c2nnc(-c3ccccc3)o2)cc1)c1ccc(Br)o1` was 11.5% (inactive); that for `CCCOc1ccc(Cn2c(O)cc(=O)[nH]c2=O)cc1` was 20.3% (inactive).
